# Laboratory results: PubChem BioAssay (NCI)
# The panel holds about 83,000 compounds, 20% with a hit somewhere; the sample as a whole holds those more often.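 Step 1: grow cells in 96-well plates. Step 2: add test compound at a single concentration. Step 3: incubate 48 h. Step 4: record percent growth.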 A number with no mark means an inactive call. Calls of active or inactive are those of the source.
# System: UO-31 renal
# Experiment: NCI-60 one-dose screen, 48 h (100 = growth as untreated, 0 = no growth, -100 = all killed)
# Conditions: 10 µM unless noted
# Procedure: Growth inhibition of the UO-31 human tumor cell line is measured as a screen for anti-cancer activity. Cells are grown in 96 well plates and exposed to the test compound for 48 hours. Compounds are tested at a single concentration, which is 10^-5 M for most compounds. The reported endpoint is percent growth (GI% or GIPRCNT), where numbers from 0 - 100% represent growth inhibition, and numbers from -100% - 0 represent cell death. For example, a value of 40 represents 60% growth inhibition. A value of 0 means no net growth occurred over the course of the experiment. A value of -40 indicates 40% of cells at the beginning of the experiment died by the end of the experiment. A value of -100 means all cells are dead at the end of the experiment.
# NCI-60 Human Tumor Cell Lines Screen was performed using the standard one-dose NCI protocol, which is described in more detail at https://dtp.cancer.gov/discovery_development/nci-60/default.htm.
# Compounds with GIPRCNT values below 10 were considered active. Activity score was based on GIPRCNT using the following formula: […]
# Score is 0 for GIPRCNT values of 100 or above, 50 for GIPRCNT values of 0, and 100 for GIPRCNT values of -100.
row,SMILES,growth
1,COC1=CC(=O)C(OC)=C(OC)C1=O,104%
2,O=c1[nH]c(-c2ccccn2)nc2sc3c(c12)CCCCC3,32.6%
3,Cc1ccc(Nc2c(C(N)=O)cnc3ccc(-c4csc(N)n4)cc23)cc1,88.7%
4,Cc1ccc2c(NCCCN(C)C)c3c(C)nn(C)c3nc2c1,26.5%
5,Nc1c(C(=O)Nc2ccccc2Cl)sc2nc3c(cc12)CCCCCC3,-8.93% (active)
6,Fc1ccc(Cc2ccc(F)cc2)cc1,79.7%
7,O=C1NC(=O)C(CC(=O)n2c(-c3ccccc3)nc3ccccc32)C(=O)N1,79.6%
8,CCCCCCCCCc1cc(CN2CCCCC2)c(O)c(CN2CCCCC2)c1,44.1%
9,CC1=C(NCCN2CCCC2)C(=O)c2c(OCc3ccc(F)c(Cl)c3)cccc2C1=O,42.8%
10,CC[C@@H](C)OC(=O)c1nn(C(C)=O)c2ccccc12,92.9%
11,COc1cnc2c(c1)C(=O)c1c-2n(CCCN2CCNCC2)c(=O)c2cc([N+](=O)[O-])ccc12,-79.3% (active)
12,COc1ccc2nc3cc(Cl)ccc3c(N3CCN(c4nccc(Nc5ccc(Cl)cc5)n4)CC3)c2c1,54.8%
13,CCNS(=O)(=O)c1ncnc2nc[nH]c12,85.8%
14,Nc1cc(O)cc2cccnc12,48.1%
15,Clc1ccc(-c2nnc(COc3ccccc3Cl)o2)cc1,77.5%
16,COc1ccc(-c2cc(=O)[nH]c3c(OC)c4ccccc4c(OC)c23)cc1,31.3%
17,CN1CCN(Cc2ccc(NC(=O)c3cncc(C#Cc4c(N)ncc5ccc(C#N)cc45)c3)cc2C(F)(F)F)CC1,-88.5% (active)
18,O=C(CCN1CCOCC1)Nc1ccc(Cn2nnc3c2C(=O)c2nnn(Cc4ccc(NC(=O)CCN5CCOCC5)cc4)c2C3=O)cc1,108%
19,CC(C)c1c(C(=O)Nc2ccccc2)c(-c2ccccc2)c(-c2ccc(F)cc2)n1CC[C@@H]1CC=CC(=O)O1,-75.9% (active)
20,COc1ccc(C(=O)COc2ccc(/C=C3\Oc4ccc(Cl)cc4C3=O)cc2)cc1,83.4%

row,SMILES,growth
1,COc1cc(/C=N\NC(=O)CN2CCN(c3cc4c(cc3F)c(=O)c(C(=O)N/N=C/c3ccc(O)c(OC)c3)cn4C3CC3)CC2)ccc1O,76.7%
2,CCC(c1ccc(O)cc1)C(CC)c1ccc(O)c(F)c1 (stereo not given),55.4%
3,Nc1cc2ccncc2c2ccccc12,51.6%
4,N#Cc1c2c(nc3n[nH]c(N)c13)CCCC2,71.7%
5,O=C(CCCCN1CCOCC1)Nc1ccc(Cn2nnc3c2C(=O)c2nnn(Cc4ccc(NC(=O)CCCCN5CCOCC5)cc4)c2C3=O)cc1,10.5%
6,C=C1CCC2C3(C)COC(c4cccc(Cl)c4)OC3CCC2(C)C1/C=C/C1=CCOC1=O (stereo not given),38.8%
7,CC(C)(C)n1cc(-c2ccnc(NCCCNS(=O)(=O)c3cccc4ccccc34)c2)c(-c2cccc(O)c2)n1,44.8%
8,CC(=O)OCC1OC(OC2=C(CC=C(Cl)Cl)C(=O)c3ccccc3C2=O)C(OC(C)=O)C(OC(C)=O)C1OC(C)=O (stereo not given),69.3%
9,O=C1c2cc3c(cc2-c2c1c1cc(Cl)c(Cl)cc1c(=O)n2C[C@H](O)CO)OCO3,-61.3% (active)
10,NS(=O)(=O)c1ccc(Nc2nc3n[nH]c(Nc4ccccc4)c3c(=O)[nH]2)cc1,74.9%
11,c1ccc(CSc2ncnc3nc[nH]c23)nc1,96.4%
12,COc1cnc2c(c1)C(=O)c1c-2n(CCCN2CCCC2)c(=O)c2cc([N+](=O)[O-])ccc12,-96.3% (active)
13,CN(C)CC(=O)Nc1ccc(Cn2nnc3c2C(=O)c2nnn(Cc4ccc(NC(=O)CN(C)C)cc4)c2C3=O)cc1,-20.6% (active)
14,CC/C(Cc1ccccc1)=C(/c1ccc(O)cc1)c1ccc(OCCN2CCCC2)cc1,-79.8% (active)
15,Cc1csc2ccc(Cl)cc12,81.6%
16,Cc1[nH]n(-c2ccccc2)c2nc3nncc3c(-c3ccc(Cl)cc3)c12,96.6%
17,Nc1nc(SCc2ccccc2)c2ncn(C3CCCC3)c2n1,89.9%
18,Cc1ccc(N)cc1F,92.6%
19,COc1ccc(CN2C(=O)/C(=C\c3cc(OC)c(OC)c(OC)c3)c3cc(OC)ccc32)cc1,6.01% (active)
20,O=S(=O)(NCCCNc1cc(-c2cn(-c3ccccc3)nc2-c2cccc(O)c2)ccn1)c1ccccc1,37.8%
